GRIN3A LBD mod: modulates the human NR3A ligand-binding domain; actives 2.5% (n = 340,000); NR3A LBD differential scanning fluorimetry, Tm shift; 0% = protein alone, 100% = glycine-bound protein; Tm shift relative to glycine control, % at 25 µM;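 active means melting temperature shift of at least 10% of the positive control shift, at one fixed dose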
CRFBP-R2 block: CRF-BP/CRF-R2 complex antagonism. actives 0.59% (n = 350,000). HEK293 CRF-R2/CRF-BP, CRF-induced calcium fluorescence. AID 588475. inhibition, % at 11.8 µM;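 active means inhibition of the ligand-induced calcium signal above about 50% at the single tested concentration, limit read from the data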
CRFBP-R2 agonist: CRF-BP/CRF-R2 complex agonism. HEK293 CRF-R2/CRF-BP, calcium dye fluorescence (FLIPR); percent of saturating CRF peptide response. activation, % at 13.2 µM. actives 0.46% (n = 350,000);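 active means activation of at least 50%, plus an integration ratio under a set limit after plate pattern correction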;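 further: plate controls were neutral control wells without compound for no effect and CRF at EC100 for full effect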
ANO1 activ: mouse TMEM16A channel activation, primary screen. Q8BHY3. HEK293 TMEM16A/YFP-H148Q/I152L, iodide quench fluorescence; active compounds read low. B-score at 10 µM. actives 0.3% (n = 340,000);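 active means fluorescence-ratio B-score plate-corrected deviation score at least 3 library SD below zero, with starting fluorescence score within 5 deviations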;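 further: channel opened by trigger with iodide after compound preincubation; score built on the fluorescence ratio of max minus min over baseline; more negative score means more quench and so TMEM16A activation or potentiation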
Target sequence (Q8BHY3 whole entry, looked up): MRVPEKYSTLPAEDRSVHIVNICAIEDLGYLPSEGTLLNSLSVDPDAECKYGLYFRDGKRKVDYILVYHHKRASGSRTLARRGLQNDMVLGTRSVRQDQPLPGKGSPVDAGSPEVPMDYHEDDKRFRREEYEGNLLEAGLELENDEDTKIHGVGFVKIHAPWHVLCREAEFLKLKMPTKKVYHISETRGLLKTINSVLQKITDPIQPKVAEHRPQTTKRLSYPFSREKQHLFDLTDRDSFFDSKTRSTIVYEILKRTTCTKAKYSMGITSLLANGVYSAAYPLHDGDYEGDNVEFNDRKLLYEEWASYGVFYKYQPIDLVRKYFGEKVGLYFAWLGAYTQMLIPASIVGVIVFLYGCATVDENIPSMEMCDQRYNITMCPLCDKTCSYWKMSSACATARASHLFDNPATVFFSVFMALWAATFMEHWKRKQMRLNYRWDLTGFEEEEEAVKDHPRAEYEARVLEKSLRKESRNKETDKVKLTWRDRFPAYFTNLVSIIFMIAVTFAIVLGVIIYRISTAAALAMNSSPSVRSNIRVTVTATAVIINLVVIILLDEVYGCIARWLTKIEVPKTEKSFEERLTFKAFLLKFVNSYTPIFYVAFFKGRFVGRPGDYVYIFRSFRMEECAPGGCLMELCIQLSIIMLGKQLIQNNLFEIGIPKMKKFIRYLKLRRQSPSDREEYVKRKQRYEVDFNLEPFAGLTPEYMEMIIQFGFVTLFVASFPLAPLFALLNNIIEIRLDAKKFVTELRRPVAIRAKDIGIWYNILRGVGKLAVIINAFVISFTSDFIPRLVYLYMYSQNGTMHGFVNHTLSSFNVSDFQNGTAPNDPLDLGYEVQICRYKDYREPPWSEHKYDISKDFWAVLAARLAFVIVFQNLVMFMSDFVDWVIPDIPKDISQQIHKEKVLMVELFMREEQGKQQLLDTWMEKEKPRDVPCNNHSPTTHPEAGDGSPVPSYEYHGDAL
TMEM16A inh: blocks the mouse calcium-activated chloride channel TMEM16A. Q8BHY3. HEK293 TMEM16A/YFP iodide influx fluorescence, ionomycin. actives 1.2% (n = 310,000). normalized B-score (activity score, 25-100; higher = stronger inhibition) at 10 µM;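 active means ratio plate-corrected score three or more library SD toward inhibition, starting fluorescence score within five deviations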;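 further: score derived from kinetic fluorescence span divided by baseline fluorescence per well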
MPTP inh: blocks calcium-induced mitochondrial swelling. actives 1.4% (n = 360,000). AID 602449. isolated mouse mitochondria, Ca2+ swelling absorbance, 30 min. inhibition, % at 10 µM;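 active means inhibition of 50% or more, scaled per plate between neutral and stimulator controls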;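 further: 0% = DMSO wells given calcium and 100% = 1 mM EGTA wells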
An asterisk follows results filed as active; ! = repeats disagree. An excerpt weighted towards active compounds, which were near 5.1% of everything screened.

`CCOc1ccc(C(=O)Nc2nnc(NC(=S)Nc3ccccc3)s2)cc1` gave GRIN3A LBD mod 34*, CRFBP-R2 block -34, CRFBP-R2 agonist -1, ANO1 activ inactive, TMEM16A inh inactive and MPTP inh 2.
`COc1ccc(OC)c(NC(=O)CSc2ncnc3sc(C)cc23)c1` gave GRIN3A LBD mod -4, CRFBP-R2 block -3, CRFBP-R2 agonist 0, ANO1 activ inactive and MPTP inh 1.
For Cc1ccc(C(=O)OCC(=O)c2c[nH]c3ccccc23)cc1S(=O)(=O)N1CCCCC1 the results were GRIN3A LBD mod 25*, CRFBP-R2 block -6, CRFBP-R2 agonist 0, ANO1 activ inactive, TMEM16A inh inactive and MPTP inh 3.
For CCN(CC)S(=O)(=O)c1ccc(N2CCCC2)c(NS(=O)(=O)c2ccccc2)c1 the results were GRIN3A LBD mod 16*, CRFBP-R2 block 29, CRFBP-R2 agonist 1, ANO1 activ inactive, TMEM16A inh inactive and MPTP inh 1.
For CC(C)C(=O)Nc1ccc(C(=O)N/N=C/c2cc(Br)cc(Br)c2O)cc1 the results were GRIN3A LBD mod 31*, CRFBP-R2 block -4, CRFBP-R2 agonist 19, ANO1 activ inactive, TMEM16A inh inactive and MPTP inh 7.
`O=C(O)CCN1C(=O)/C(=C\c2cccc(OCc3ccccc3)c2)SC1=S` gave GRIN3A LBD mod 11*, CRFBP-R2 block 8, CRFBP-R2 agonist -1, ANO1 activ inactive, TMEM16A inh inactive and MPTP inh -1.
For CCC(C)[C@H](NC(=O)[C@@H]1CSC2c3ccccc3C(=O)N21)C(=O)N1CCCCC1 (stereo partly specified) the results were GRIN3A LBD mod -1, CRFBP-R2 block -18, CRFBP-R2 agonist -1, ANO1 activ inactive, TMEM16A inh inactive and MPTP inh -3.
Screening COc1ccccc1C(O)(c1ccccc1)c1ccccc1OC returned GRIN3A LBD mod 0, CRFBP-R2 block 19, CRFBP-R2 agonist -2, ANO1 activ inactive and MPTP inh 0.
CCOc1cc(/C=C/C(=O)c2ccc(OC)c(CN3CCOCC3)c2)cc(Br)c1O was read as GRIN3A LBD mod 1, CRFBP-R2 block -61, CRFBP-R2 agonist 58*, ANO1 activ inactive, TMEM16A inh inactive and MPTP inh 2.
Screening COc1ccc(NC(=O)c2cc(S(=O)(=O)N3CCCC3)oc2C)cc1 returned GRIN3A LBD mod 0, CRFBP-R2 block -2, CRFBP-R2 agonist 4, ANO1 activ inactive, TMEM16A inh inactive and MPTP inh 1.
C/C(CC(=O)Nc1c(C)cc(C)cc1C)=N\NC(=O)Cc1ccccc1 was read as GRIN3A LBD mod -1, CRFBP-R2 block -5, CRFBP-R2 agonist -1, ANO1 activ inactive, TMEM16A inh inactive and MPTP inh -2.
Screening Cc1onc(-c2c(Cl)cccc2Cl)c1-c1nc2cc(Cl)ccc2c(=O)o1 returned GRIN3A LBD mod -2, CRFBP-R2 block 19, CRFBP-R2 agonist -1, ANO1 activ inactive and MPTP inh 17.
`Cc1c(C(=O)N/N=C/c2ccc(O)c(Br)c2)sc(N)c1C#N` gave GRIN3A LBD mod 14*, CRFBP-R2 block -9, CRFBP-R2 agonist 0, ANO1 activ inactive, TMEM16A inh inactive and MPTP inh 2.
Screening COc1cccc(C(=O)N=c2sc3c(C)ccc(OC)c3n2C)c1 returned GRIN3A LBD mod 12*, CRFBP-R2 block 19, CRFBP-R2 agonist 0, ANO1 activ inactive, TMEM16A inh inactive and MPTP inh 0.
`COc1cc(C(=O)N(Cc2ccccc2)c2cccc(C)c2)ccc1OC(F)F` gave GRIN3A LBD mod 14*, CRFBP-R2 block 26, CRFBP-R2 agonist 1, ANO1 activ inactive, TMEM16A inh inactive and MPTP inh 0.
`CC1=C(C(=O)N2CCCCCC2)CC(CC(=O)NC(c2ccccc2)c2ccccc2)C(=O)N1Cc1ccccc1` (stereo unspecified) gave MPTP inh 0.
Screening Cc1cc(=O)nc2c3ccccc3n(CC(=O)NC(C)c3ccc4c(c3)OCCO4)n12 (stereo unspecified) returned GRIN3A LBD mod 13*, CRFBP-R2 block 1, CRFBP-R2 agonist -1, ANO1 activ inactive, TMEM16A inh inactive and MPTP inh -1.
For COc1ccc(NC(=O)C(c2ccccc2)N2CCN(c3ccccn3)CC2)cc1Cl (stereo unspecified) the results were GRIN3A LBD mod -29, CRFBP-R2 block 5, CRFBP-R2 agonist 0, ANO1 activ inactive, TMEM16A inh inactive and MPTP inh 1.
Screening O=C(O)C1C2C=CC(O2)C1C(=O)Nc1ccccc1C(F)(F)F (stereo unspecified) returned GRIN3A LBD mod 7, CRFBP-R2 block 58*, CRFBP-R2 agonist 0, ANO1 activ inactive, TMEM16A inh inactive and MPTP inh -8.
Screening CC(O)(c1cccnc1)c1nc(-c2ccc(S(C)(=O)=O)cc2)cs1 (stereo unspecified) returned MPTP inh -2.
Screening Cc1ccc(/C=N/NC(=O)CCCOc2ccc(Cl)cc2Cl)cc1 returned GRIN3A LBD mod 12*, CRFBP-R2 block -65, CRFBP-R2 agonist 0, ANO1 activ inactive, TMEM16A inh inactive and MPTP inh 2.
For CC(C)C(=O)Nc1cccc(NC(=S)NC(=O)c2ccc3c(c2)OCO3)c1 the results were GRIN3A LBD mod 12*, CRFBP-R2 block -2, CRFBP-R2 agonist 1, ANO1 activ inactive, TMEM16A inh inactive and MPTP inh 1.
COc1ccc(C(=O)N2CCC2)cc1S(=O)(=O)NCc1ccc(Cl)cc1 was read as GRIN3A LBD mod 0, CRFBP-R2 block -5, CRFBP-R2 agonist 0, ANO1 activ inactive and MPTP inh 0.
Screening CC(C)COc1ccc(C(=O)Nc2ccc(NC(=O)c3ccco3)cc2)cc1 returned GRIN3A LBD mod -2, CRFBP-R2 block 15, CRFBP-R2 agonist -1, ANO1 activ inactive, TMEM16A inh inactive and MPTP inh 1.
Cc1ccc(S(=O)(=O)N2[C@@H](c3ccccc3)C(C(=O)O)=CC[C@H]2c2ccc(Cl)cc2)cc1 was read as GRIN3A LBD mod -14, CRFBP-R2 block 0, CRFBP-R2 agonist -1, ANO1 activ inactive, TMEM16A inh inactive and MPTP inh 2.
`COC(=O)[C@]1(Cc2ccccc2)N[C@H](CN(C)C(=O)COc2ccccc2)[C@@H]2C(=O)N(Cc3ccccc3)C(=O)[C@@H]21` gave GRIN3A LBD mod 1, CRFBP-R2 block -10, CRFBP-R2 agonist -2 and MPTP inh 1.
